From the supplement of paper PMC10849652
About 8,800 targets were measured; listed, in parts, are those with a hit and a random draw of the rest. About 0.5% of all pairs of compound and target were hits. A number with no mark means an inactive call.

Key:
Assay in all cases: log2 fold change, soluble protein after heating vs DMSO (PISA); higher = thermal stabilisation; K562 lysate, 10 uM; active = over 0.2 and 3.5 SD of the protein, either way, in both replicates (recomputed)
vemurafenib = compound: CCCS(=O)(=O)Nc1ccc(F)c(C(=O)c2c[nH]c3ncc(-c4ccc(Cl)cc4)cc23)c1F [vemurafenib]
Procedure, shortened: (§1)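 Following dounce homogenisation of K562 pellets in PBS pH 7.4 with 1 mM MgCl2, crude extract at 1 mg/mL protein was incubated for 30 min with 10 μM compound. Aliquots were then heated for 3 min over 48°C-58°C and pooled, NP-40 was added to 0.5% at 4°C, and soluble protein was recovered as the supernatant at 21,000xg for 90 min. Channel-sum-equalised TMTpro 16plex LC-MS/MS quantified this protein. Each value, from duplicates, is a log-two fold change in thermal stability relative to solvent controls.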

[1] = compound: CCCS(=O)(=O)Nc1ccc(F)c(C(=O)c2c[nH]c3ncc(Cl)cc23)c1F
Procedure, shortened: as §1

barasertib = compound: CCN(CCCOc1ccc2c(Nc3cc(CC(=O)Nc4cccc(F)c4)[nH]n3)ncnc2c1)CCOP(=O)(O)O [barasertib]
Procedure, shortened: as §1

[2] = compound: CC[C@@H]1C(=O)N(C)c2cnc(Nc3ccc(C(=O)NC4CCN(C)CC4)cc3OC)nc2N1C1CCCC1
Procedure, shortened: as §1

volasertib = compound: CC[C@@H]1C(=O)N(C)c2cnc(Nc3ccc(C(=O)N[C@H]4CC[C@H](N5CCN(CC6CC6)CC5)CC4)cc3OC)nc2N1C(C)C [volasertib]
Procedure, shortened: as §1

[3] = compound: CCn1c(C(=O)N(C2CC2)C2CC2)cc2c3c(ncn3C)c(Nc3cc(C)n(C)n3)nc21
Procedure, shortened: as §1

[4] = compound: CCn1cc(-c2ccnc3[nH]c(-c4cccc(CN(C)C)c4)cc23)c(-c2ccc(NC(=O)N(C)C)cc2)n1
Procedure, shortened: as §1

[5] = compound: CN1CCC(CNc2ccc3ncc(-c4cccc(OC(F)(F)F)c4)n3n2)CC1
Procedure, shortened: as §1

saracatinib = compound: CN1CCN(CCOc2cc(OC3CCOCC3)c3c(Nc4c(Cl)ccc5c4OCO5)ncnc3c2)CC1 [saracatinib]
Procedure, shortened: as §1

sotrastaurin = compound: CN1CCN(c2nc(C3=C(c4c[nH]c5ccccc45)C(=O)NC3=O)c3ccccc3n2)CC1 [sotrastaurin]
Procedure, shortened: as §1

alvocidib = compound: CN1CC[C@H](c2c(O)cc(O)c3c(=O)cc(-c4ccccc4Cl)oc23)[C@H](O)C1 [alvocidib]
Procedure, shortened: as §1

Tubastatin A = compound: CN1CCc2c(c3ccccc3n2Cc2ccc(C(=O)NO)cc2)C1 [Tubastatin A]
Procedure, shortened: as §1

[6] = compound: CNC(=O)C1=CC=CC=C1NC2=NC(=NC=C2Cl)NC3=C(C=C(C=C3)N4CCOCC4)OC
Procedure, shortened: as §1

defactinib = compound: CNC(=O)c1ccc(Nc2ncc(C(F)(F)F)c(NCc3nccnc3N(C)S(C)(=O)=O)n2)cc1 [defactinib]
Procedure, shortened: as §1

[7] = compound: CNc1nc(-c2ccc3c(N)n[nH]c3c2)cc(N2C[C@@H](C(=O)NC3CCCCC3)CC[C@H]2C)n1
Procedure, shortened: as §1

encorafenib = compound: COC(=O)N[C@@H](C)CNc1nccc(-c2cn(C(C)C)nc2-c2cc(Cl)cc(NS(C)(=O)=O)c2F)n1 [encorafenib]
Procedure, shortened: as §1

[8] = compound: COC(=O)[C@H](CCSC)NC(=O)C1=C(C=C(C=C1)NC[C@H](CS)N)C2=CC=CC=C2
Procedure, shortened: as §1

alisertib = compound: COc1cc(Nc2ncc3c(n2)-c2ccc(Cl)cc2C(c2c(F)cccc2OC)=NC3)ccc1C(=O)O [alisertib]
Procedure, shortened: as §1

[9] = compound: COc1cc2nc(-c3cc(F)ccc3O)nc(N[C@@H]3CNC[C@H]3C(C)(C)O)c2cc1OC
Procedure, shortened: as §1

gefitinib = compound: COc1cc2ncnc(Nc3ccc(F)c(Cl)c3)c2cc1OCCCN1CCOCC1 [gefitinib]
Procedure, shortened: as §1

ERLIN1 (UniProt O75477)
Chain of UniProt O75477 (O75477 whole entry, looked up): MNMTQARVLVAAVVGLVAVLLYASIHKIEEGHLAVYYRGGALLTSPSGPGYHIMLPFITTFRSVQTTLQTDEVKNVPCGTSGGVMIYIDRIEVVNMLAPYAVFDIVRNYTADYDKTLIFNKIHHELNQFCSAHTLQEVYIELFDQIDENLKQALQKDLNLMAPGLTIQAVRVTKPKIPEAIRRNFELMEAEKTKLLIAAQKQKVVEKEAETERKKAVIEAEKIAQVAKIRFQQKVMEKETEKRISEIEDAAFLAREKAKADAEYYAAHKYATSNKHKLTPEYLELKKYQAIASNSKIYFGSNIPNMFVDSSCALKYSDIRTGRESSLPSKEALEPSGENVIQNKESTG
log2 fold change (vemurafenib): 0.01
log2 fold change [1]: 0.013
log2 fold change (barasertib): 0.008
log2 fold change [2]: -0.037
log2 fold change (volasertib): -0.029
log2 fold change [3]: 0.033
log2 fold change [4]: 1.01
log2 fold change [5]: -0.059
log2 fold change (saracatinib): 0.041
log2 fold change (sotrastaurin): -0.023
log2 fold change (alvocidib): 0.006
log2 fold change (Tubastatin A): -0.058
log2 fold change [6]: -0.001
log2 fold change (defactinib): -0.024
log2 fold change [7]: -0.066
log2 fold change (encorafenib): 0.086
log2 fold change [8]: -0.216 (active)
log2 fold change (alisertib): -0.007
log2 fold change [9]: -0.028
log2 fold change (gefitinib): 0.035

FKBP1A (UniProt P62942)
Chain of UniProt P62942 (P62942 whole entry, looked up): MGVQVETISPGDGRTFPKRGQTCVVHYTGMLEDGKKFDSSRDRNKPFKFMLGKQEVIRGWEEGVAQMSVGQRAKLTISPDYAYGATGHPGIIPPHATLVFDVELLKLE
log2 fold change (vemurafenib): -0.138
log2 fold change [1]: -0.028
log2 fold change (barasertib): 0.092
log2 fold change [2]: 0.107
log2 fold change (volasertib): 0.163
log2 fold change [3]: -0.036
log2 fold change [4]: -0.854 (active)
log2 fold change [5]: 0.146
log2 fold change (saracatinib): 0.052
log2 fold change (sotrastaurin): -0.017
log2 fold change (alvocidib): -0.296
log2 fold change (Tubastatin A): 0.047
log2 fold change [6]: 0.06
log2 fold change (defactinib): 0.144
log2 fold change [7]: 0.034
log2 fold change (encorafenib): 0.005
log2 fold change [8]: -0.061
log2 fold change (alisertib): 0.105
log2 fold change [9]: -0.076
log2 fold change (gefitinib): -0.003

FTSJ1 (UniProt Q9UET6)
Chain of UniProt Q9UET6 (Q9UET6 whole entry, looked up): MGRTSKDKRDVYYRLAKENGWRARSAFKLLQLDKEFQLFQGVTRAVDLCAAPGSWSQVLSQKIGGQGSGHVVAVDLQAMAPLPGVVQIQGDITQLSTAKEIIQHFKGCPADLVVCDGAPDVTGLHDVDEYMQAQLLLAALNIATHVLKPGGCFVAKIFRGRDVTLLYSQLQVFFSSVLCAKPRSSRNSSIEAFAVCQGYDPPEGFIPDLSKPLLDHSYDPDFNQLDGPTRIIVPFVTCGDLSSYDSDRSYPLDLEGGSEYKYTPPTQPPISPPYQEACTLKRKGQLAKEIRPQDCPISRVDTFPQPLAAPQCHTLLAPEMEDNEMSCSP
log2 fold change (vemurafenib): -0.036
log2 fold change [1]: -0.006
log2 fold change (barasertib): -0.043
log2 fold change [2]: -0.04
log2 fold change (volasertib): -0.056
log2 fold change [3]: -0.003
log2 fold change [4]: 0.067
log2 fold change [5]: 0.027
log2 fold change (saracatinib): -0.018
log2 fold change (sotrastaurin): 0.089
log2 fold change (alvocidib): 0.003
log2 fold change (Tubastatin A): -0.038
log2 fold change [6]: 0.049
log2 fold change (defactinib): -0.021
log2 fold change [7]: -0.016
log2 fold change (encorafenib): -0.025
log2 fold change [8]: 0.089
log2 fold change (alisertib): 0.004
log2 fold change [9]: 0.005
log2 fold change (gefitinib): -0.001

EEF1AKMT4 (UniProt P0DPD7)
Chain of UniProt P0DPD7 (P0DPD7 whole entry, looked up): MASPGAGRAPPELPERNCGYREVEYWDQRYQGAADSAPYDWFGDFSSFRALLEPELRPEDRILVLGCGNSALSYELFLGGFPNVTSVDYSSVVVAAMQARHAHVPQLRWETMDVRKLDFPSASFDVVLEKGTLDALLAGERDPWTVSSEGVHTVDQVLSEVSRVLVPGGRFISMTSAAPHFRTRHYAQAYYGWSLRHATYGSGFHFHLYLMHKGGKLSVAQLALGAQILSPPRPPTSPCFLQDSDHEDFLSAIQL
log2 fold change (vemurafenib): 0.135
log2 fold change [1]: 0.008
log2 fold change (barasertib): 0.126
log2 fold change [2]: -0.025
log2 fold change (volasertib): -0.072
log2 fold change [3]: -0.035
log2 fold change [4]: -0.129
log2 fold change [5]: 0.052
log2 fold change (saracatinib): -0.033
log2 fold change (sotrastaurin): -0.004
log2 fold change (alvocidib): -0.029
log2 fold change (Tubastatin A): -0.027
log2 fold change [6]: 0.074
log2 fold change (defactinib): 0.03
log2 fold change [7]: 0.188
log2 fold change (encorafenib): 0.042
log2 fold change [8]: 0.012
log2 fold change (alisertib): 0.037
log2 fold change [9]: 0.068
log2 fold change (gefitinib): 0.004

FANCI (UniProt Q9NVI1)
Chain of UniProt Q9NVI1 (Q9NVI1 whole entry, looked up): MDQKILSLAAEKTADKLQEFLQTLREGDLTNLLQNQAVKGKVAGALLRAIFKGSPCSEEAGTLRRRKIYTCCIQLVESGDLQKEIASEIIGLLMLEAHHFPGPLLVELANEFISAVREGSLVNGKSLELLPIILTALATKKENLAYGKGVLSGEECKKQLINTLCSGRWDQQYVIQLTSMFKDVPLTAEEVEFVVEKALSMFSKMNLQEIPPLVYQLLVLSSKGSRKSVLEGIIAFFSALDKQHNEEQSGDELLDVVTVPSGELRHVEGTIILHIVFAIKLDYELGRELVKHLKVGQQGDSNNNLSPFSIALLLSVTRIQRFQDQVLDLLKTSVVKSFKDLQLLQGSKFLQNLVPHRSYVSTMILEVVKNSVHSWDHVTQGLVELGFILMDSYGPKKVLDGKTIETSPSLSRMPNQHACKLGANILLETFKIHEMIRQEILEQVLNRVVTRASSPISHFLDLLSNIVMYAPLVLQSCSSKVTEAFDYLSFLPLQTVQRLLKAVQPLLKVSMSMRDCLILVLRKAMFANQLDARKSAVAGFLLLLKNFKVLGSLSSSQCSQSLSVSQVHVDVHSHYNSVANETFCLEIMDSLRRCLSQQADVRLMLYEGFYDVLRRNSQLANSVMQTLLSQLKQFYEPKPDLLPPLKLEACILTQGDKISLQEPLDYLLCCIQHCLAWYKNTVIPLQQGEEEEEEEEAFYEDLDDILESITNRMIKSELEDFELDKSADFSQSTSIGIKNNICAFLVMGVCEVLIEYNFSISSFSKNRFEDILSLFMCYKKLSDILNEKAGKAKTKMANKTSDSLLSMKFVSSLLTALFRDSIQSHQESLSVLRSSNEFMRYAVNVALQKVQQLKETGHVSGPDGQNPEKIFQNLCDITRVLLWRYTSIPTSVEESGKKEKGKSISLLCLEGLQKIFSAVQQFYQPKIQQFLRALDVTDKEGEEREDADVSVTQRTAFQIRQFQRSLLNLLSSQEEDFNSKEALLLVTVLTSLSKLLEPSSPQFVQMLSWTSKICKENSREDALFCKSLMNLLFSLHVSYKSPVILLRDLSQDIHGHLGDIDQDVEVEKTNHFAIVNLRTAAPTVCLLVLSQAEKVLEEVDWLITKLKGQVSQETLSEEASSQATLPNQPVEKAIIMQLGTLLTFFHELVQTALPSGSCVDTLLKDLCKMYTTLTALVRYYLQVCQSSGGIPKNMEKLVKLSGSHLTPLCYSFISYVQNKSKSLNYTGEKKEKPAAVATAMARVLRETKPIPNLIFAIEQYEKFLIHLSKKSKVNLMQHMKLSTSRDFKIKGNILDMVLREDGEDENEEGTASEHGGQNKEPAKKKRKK
log2 fold change (vemurafenib): 0.018
log2 fold change [1]: 0.021
log2 fold change (barasertib): 0.045
log2 fold change [2]: -0.028
log2 fold change (volasertib): -0.053
log2 fold change [3]: 0.031
log2 fold change [4]: 0.021
log2 fold change [5]: -0.119
log2 fold change (saracatinib): 0.017
log2 fold change (sotrastaurin): 0.02
log2 fold change (alvocidib): 0.063
log2 fold change (Tubastatin A): -0.097
log2 fold change [6]: 0.014
log2 fold change (defactinib): 0.01
log2 fold change [7]: -0.036
log2 fold change (encorafenib): 0.002
log2 fold change [8]: 0.052
log2 fold change (alisertib): 0
log2 fold change [9]: 0.01
log2 fold change (gefitinib): -0.002

FBXO45 (UniProt P0C2W1)
Chain of UniProt P0C2W1 (P0C2W1 whole entry, looked up): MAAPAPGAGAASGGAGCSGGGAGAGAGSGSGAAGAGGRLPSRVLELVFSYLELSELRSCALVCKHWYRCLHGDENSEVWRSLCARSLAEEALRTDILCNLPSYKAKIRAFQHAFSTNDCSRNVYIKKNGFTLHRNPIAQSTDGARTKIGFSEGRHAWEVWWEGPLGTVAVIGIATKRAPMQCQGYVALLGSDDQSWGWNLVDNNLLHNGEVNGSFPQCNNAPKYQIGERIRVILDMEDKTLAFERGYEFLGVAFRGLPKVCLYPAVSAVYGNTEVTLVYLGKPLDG
log2 fold change (vemurafenib): -0.064
log2 fold change [1]: 0.088
log2 fold change (barasertib): 0.031
log2 fold change [2]: -0.077
log2 fold change (volasertib): -0.04
log2 fold change [3]: 0.062
log2 fold change [4]: -0.002
log2 fold change [5]: 0.037
log2 fold change (sotrastaurin): 0.028
log2 fold change (alvocidib): -0.047
log2 fold change (Tubastatin A): -0.162
log2 fold change [6]: -0.035
log2 fold change (defactinib): -0.009
log2 fold change (encorafenib): -0.062
log2 fold change [8]: -0.035
log2 fold change (alisertib): 0.003
log2 fold change [9]: 0.02
log2 fold change (gefitinib): -0.002

FUBP3 (UniProt Q96I24)
Chain of UniProt Q96I24 (Q96I24 whole entry, looked up): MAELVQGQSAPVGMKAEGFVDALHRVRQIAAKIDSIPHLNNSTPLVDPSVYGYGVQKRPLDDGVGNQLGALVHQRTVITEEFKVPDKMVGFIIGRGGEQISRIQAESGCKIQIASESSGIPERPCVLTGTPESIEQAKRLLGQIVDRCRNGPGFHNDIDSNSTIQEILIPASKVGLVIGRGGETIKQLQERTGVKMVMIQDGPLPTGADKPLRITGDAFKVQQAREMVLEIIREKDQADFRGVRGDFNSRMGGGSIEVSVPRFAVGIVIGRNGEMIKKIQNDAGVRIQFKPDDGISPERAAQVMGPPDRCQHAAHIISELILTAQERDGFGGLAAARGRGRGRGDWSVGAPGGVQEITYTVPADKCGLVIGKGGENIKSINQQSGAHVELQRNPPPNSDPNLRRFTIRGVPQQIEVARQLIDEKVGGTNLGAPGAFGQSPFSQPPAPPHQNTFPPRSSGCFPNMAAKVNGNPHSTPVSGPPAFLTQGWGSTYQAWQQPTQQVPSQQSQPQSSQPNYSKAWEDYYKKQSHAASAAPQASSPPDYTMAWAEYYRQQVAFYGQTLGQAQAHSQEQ
log2 fold change (vemurafenib): -0.007
log2 fold change [1]: 0.019
log2 fold change (barasertib): 0.048
log2 fold change [2]: 0.046
log2 fold change (volasertib): -0.032
log2 fold change [3]: 0.042
log2 fold change [4]: 0.028
log2 fold change [5]: -0.012
log2 fold change (saracatinib): 0.03
log2 fold change (sotrastaurin): -0.077
log2 fold change (alvocidib): 0.008
log2 fold change (Tubastatin A): -0.101
log2 fold change [6]: -0.033
log2 fold change (defactinib): 0.005
log2 fold change [7]: -0.05
log2 fold change (encorafenib): 0.065
log2 fold change [8]: -0.146
log2 fold change (alisertib): 0.048
log2 fold change [9]: 0.001
log2 fold change (gefitinib): -0.033

DYNC1I2 isoform 2 (UniProt Q13409)
Chain of UniProt Q13409 (Q13409 whole entry, looked up): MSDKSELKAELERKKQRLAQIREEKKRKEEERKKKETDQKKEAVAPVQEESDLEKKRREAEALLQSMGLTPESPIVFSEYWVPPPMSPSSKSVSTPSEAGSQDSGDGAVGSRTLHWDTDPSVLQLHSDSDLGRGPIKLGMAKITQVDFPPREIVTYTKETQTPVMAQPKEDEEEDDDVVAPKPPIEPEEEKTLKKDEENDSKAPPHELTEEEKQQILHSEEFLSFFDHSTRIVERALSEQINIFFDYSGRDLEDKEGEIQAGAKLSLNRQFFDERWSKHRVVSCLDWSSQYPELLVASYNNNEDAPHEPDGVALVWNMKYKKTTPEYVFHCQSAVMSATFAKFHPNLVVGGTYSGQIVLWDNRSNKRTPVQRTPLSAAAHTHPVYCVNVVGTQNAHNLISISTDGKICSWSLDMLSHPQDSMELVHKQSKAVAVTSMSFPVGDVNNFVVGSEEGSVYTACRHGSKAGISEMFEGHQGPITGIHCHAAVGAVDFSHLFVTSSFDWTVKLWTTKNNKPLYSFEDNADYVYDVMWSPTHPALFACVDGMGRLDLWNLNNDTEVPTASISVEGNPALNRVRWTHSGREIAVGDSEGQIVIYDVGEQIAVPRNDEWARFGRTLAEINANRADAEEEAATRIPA
log2 fold change (vemurafenib): -0.073
log2 fold change [1]: 0.042
log2 fold change (barasertib): -0.123
log2 fold change [2]: 0.132
log2 fold change (volasertib): -0.039
log2 fold change [3]: 0.035
log2 fold change [4]: -0.022
log2 fold change [5]: 0.082
log2 fold change (saracatinib): -0.077
log2 fold change (sotrastaurin): 0.006
log2 fold change (alvocidib): 0.065
log2 fold change (Tubastatin A): 0.002
log2 fold change [6]: -0.02
log2 fold change (defactinib): 0.001
log2 fold change [7]: -0.039
log2 fold change (encorafenib): 0.011
log2 fold change [8]: 0.056
log2 fold change [9]: 0.096

GABPB1 isoform 3 (UniProt Q06547)
Chain of UniProt Q06547 (Q06547 whole entry, looked up): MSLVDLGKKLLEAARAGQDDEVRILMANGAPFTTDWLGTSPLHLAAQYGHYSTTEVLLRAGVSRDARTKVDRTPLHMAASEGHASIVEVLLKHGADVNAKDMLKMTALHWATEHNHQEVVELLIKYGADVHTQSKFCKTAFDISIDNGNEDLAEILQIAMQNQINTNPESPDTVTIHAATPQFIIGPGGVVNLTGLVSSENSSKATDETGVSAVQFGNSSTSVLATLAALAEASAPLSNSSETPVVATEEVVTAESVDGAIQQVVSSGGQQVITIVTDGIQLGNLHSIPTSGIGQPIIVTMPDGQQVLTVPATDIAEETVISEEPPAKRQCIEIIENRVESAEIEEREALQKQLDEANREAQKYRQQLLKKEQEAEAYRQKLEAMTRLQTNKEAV
log2 fold change (vemurafenib): 0.057
log2 fold change [1]: 0.074
log2 fold change (barasertib): 0.141
log2 fold change [2]: -0.048
log2 fold change (volasertib): -0.11
log2 fold change [3]: -0.016
log2 fold change [4]: -0.042
log2 fold change [5]: -0.028
log2 fold change (saracatinib): -0.006
log2 fold change (sotrastaurin): -0.022
log2 fold change (alvocidib): -0.013
log2 fold change (Tubastatin A): -0.299 (active)
log2 fold change [6]: -0.055
log2 fold change (defactinib): -0.025
log2 fold change [7]: -0.039
log2 fold change (encorafenib): -0.006
log2 fold change [8]: 0.099
log2 fold change [9]: 0.016
